The values below come from PubChem BioAssay (Tox21).

Molecules are shown by their SMILES. Inconclusive results are not listed. Where a call stands in place of a potency, no number is given. Calls of active or inactive are those of the source. The call rests on the fitted dose curve; in most records, active means well fitted inhibition curve with a large enough effect in the repeat runs; inconclusive means weak or mixed curves; inactive means flat fitted curve, though single readings scatter.
Potency means the concentration at half of the fitted maximal effect.

Voltage-gated inwardly rectifying potassium channel KCNH2 (Homo sapiens), sequence (Q12809 whole entry, looked up): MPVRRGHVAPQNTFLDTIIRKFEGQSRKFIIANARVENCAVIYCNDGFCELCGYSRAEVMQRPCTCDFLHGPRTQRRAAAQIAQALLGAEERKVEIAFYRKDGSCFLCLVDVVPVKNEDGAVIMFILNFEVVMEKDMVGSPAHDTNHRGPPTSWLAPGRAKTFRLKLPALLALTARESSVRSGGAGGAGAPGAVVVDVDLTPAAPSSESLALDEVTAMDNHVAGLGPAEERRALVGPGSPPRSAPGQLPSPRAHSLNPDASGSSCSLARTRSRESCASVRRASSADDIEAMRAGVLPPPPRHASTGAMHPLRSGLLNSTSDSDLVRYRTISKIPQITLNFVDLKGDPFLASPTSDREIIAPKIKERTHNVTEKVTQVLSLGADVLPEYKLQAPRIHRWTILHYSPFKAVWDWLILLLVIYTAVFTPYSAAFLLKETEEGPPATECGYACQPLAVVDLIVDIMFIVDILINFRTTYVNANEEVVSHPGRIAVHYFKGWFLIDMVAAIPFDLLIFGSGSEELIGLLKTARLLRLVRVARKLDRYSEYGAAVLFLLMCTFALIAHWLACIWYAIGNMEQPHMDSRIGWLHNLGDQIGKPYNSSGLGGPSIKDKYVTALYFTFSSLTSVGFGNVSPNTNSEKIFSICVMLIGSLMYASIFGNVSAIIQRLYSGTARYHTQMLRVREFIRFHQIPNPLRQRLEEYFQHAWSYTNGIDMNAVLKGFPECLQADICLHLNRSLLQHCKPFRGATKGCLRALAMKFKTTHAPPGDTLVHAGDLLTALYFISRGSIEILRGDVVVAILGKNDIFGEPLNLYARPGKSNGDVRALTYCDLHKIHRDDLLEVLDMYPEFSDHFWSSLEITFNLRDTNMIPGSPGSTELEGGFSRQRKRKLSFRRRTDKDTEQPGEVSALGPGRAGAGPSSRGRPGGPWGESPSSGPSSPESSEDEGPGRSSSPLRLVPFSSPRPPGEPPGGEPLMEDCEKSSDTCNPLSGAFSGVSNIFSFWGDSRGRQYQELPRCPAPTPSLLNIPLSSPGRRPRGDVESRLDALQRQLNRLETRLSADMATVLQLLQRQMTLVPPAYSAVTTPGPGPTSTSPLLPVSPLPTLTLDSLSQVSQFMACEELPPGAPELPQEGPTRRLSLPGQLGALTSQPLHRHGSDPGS

The target in this test is Voltage-gated inwardly rectifying potassium channel KCNH2 (Homo sapiens) (UniProt Q12809). The test can be described thus: Human Ether-a-go-go-Related Gene (hERG) channel small molecule antagonists: fluorescence cell-based qHTS assay (AID 1671200). Further: nearly all actives have a fitted effect of over 50% in size. The following applies: hERG-U2OS cells, FluxOR thallium flux fluorescence; series mostly up to 76.8 µM. The source says:
National Center for Advancing Translational Sciences [NCATS]
U.S. Environmental Protection Agency [EPA]
National Institutes of Environmental Health Sciences [NIEHS]
National Toxicology Program [NTP]
U.S. Food and Drug Administration [FDA]
Mutations in the hERG channel cause Long QT (LQT) syndrome. LQT syndrome is a cardiac disorder which can cause ventricle arrhythmia and sudden death. Additionally, compounds which block the hERG channel can cause acquired LQT syndrome. Several FDA approved drugs have been removed from the market due to their hERG blocking activity. A cell-based hERG channel inhibition assay can be used to screen chemical compounds that inhibit hERG channel. This assay measures hERG channel activity using thallium ions as surrogate ions to measure potassium into the cells.
Tox21 Assay Protocol Summary:
hERG-U2OS cells were resuspended in culture medium and dispensed into 1536-well, black wall/clear-bottom plates at 1000cells/well/3uL using a Multidrop Combi dispenser (Thermo Fisher, Waltham, MA). After plates were incubated at 37 C overnight, 3 uL of Loading Buffer provided by FluxOR II Potassium Ion Channel Assay kit (Thermo, Carlsbad, CA) was added to each well. The assay plates were then incubated at room temperature in the dark for 1h. […] After the assay plates were incubated at room temperature for 10 min, 1 uL of Stimulus Buffer provided by FluxOR II Potassium Ion Channel Assay kit was added into each well and fluorescence intensity (480nm excitation/540nm emission) was continuously measured for 2 min at 1 second intervals using a Functional Drug Screening System (FDSS) 7000EX kinetic plate reader (Hamamatsu, Japan).
In general terms: Block of hERG is tested as a sign of cardiac risk.
In the case of `CC(C)(Sc1cc(C(C)(C)C)c(O)c(C(C)(C)C)c1)Sc1cc(C(C)(C)C)c(O)c(C(C)(C)C)c1`, the Potency result was “inactive”.
On the same count and under the same terms, in the case of `CCCCN(CCCC)CCCCCCN(CCCC)CCCC` it was “inactive”; in that of `CC/C=C/CCCCCCCCCCOC(C)=O`, “inactive”; in that of `CC(C)C(C)C`, “inactive”.
Consider `CCCCCCCCCCCCCCCC(=O)OC`, for which the activity change, negative = inhibition was -9.56% [at 15.8 µM] (inactive).
`CC(C)C[P+](C)(CC(C)C)CC(C)C`: the Potency result was “inactive”.
On the same count and under the same terms, the result for `CCN(CC)CC(=O)Oc1ccc(NC(C)=O)cc1` reads “inactive”; that for `O=Cc1ccccc1S(=O)(=O)O`, “inactive”; that for `O=C[C@@H](O)[C@H](O)[C@H](O)CO`, “inactive”.
On the same count and under the same terms, in the case of `CCOC(=O)CC(C(C)=O)C(C)=O` it was “inactive”.
On the same count and under the same terms, the result for `Cc1ccc(S(=O)(=O)NC(=O)NN2CC3CCCC3C2)cc1` (stereo not given) reads “inactive”; that for `N#Cc1cc(NC(=O)C(=O)O)c(Cl)c(NC(=O)C(=O)O)c1`, “inactive”; that for `CC(=O)OC/C=C(/C)CCC=C(C)C`, “inactive”.
For the compound `CCN1CCN(C(=O)N[C@@H](C(=O)N[C@@H]2C(=O)N3C(C(=O)O)=C(CSc4nnnn4C)CS[C@H]23)c2ccc(O)cc2)C(=O)C1=O`, the Potency entry is “inactive”.
On the same count and under the same terms, in the case of `CCOc1ccccc1OCCN[C@H](C)Cc1ccc(OC)c(S(N)(=O)=O)c1` it was 21.3 µM (active); in that of `C/C(Cl)=C/CCl`, “inactive”; in that of `O=C1CC2(CCCC2)CC(=O)N1CCNCC1COc2ccccc2O1` (stereo not given), 19 µM (active).
Still for that read-out and setting: in the case of `CC(=O)c1ccc(O)c(C(N)=O)c1` it was “inactive”.
Same read-out and setting: the result for `Cc1cc(=O)oc2cc(O[C@@H]3SC[C@@H](O)[C@H](O)[C@H]3O)ccc12` reads “inactive”.
Regarding `CCC(C)SSC(C)CC` (stereo not given), the Potency result was “inactive”.
Still for that read-out and setting: the result for `CCCCCCCCOCCC#N` reads “inactive”; that for `CCCc1ncc(C(=O)O)s1`, “inactive”.
Still for that read-out and setting: in the case of `CC/C=C\CCOC(=O)c1ccccc1` it was “inactive”.
Consider `Cc1ccc(Br)cc1`, for which the Potency result is “inactive”.
On the same count and under the same terms, the result for `C[C@@H](CN1CC(=O)NC(=O)C1)N1CC(=O)NC(=O)C1` reads “inactive”.
On the same count and under the same terms, the result for `N[C@H]1C(O)O[C@H](CO)[C@@H](O)[C@@H]1O` (stereo not given in full) reads “inactive”; that for `CCCCC(CC)CCC(CC(C)C)OS(=O)(=O)O` (stereo not given), “inactive”.
Regarding `O=C(O)Cc1ccccc1Oc1ccc(Cl)cc1Cl`, the Potency entry was “inactive”.
Same read-out and setting: in the case of `C=CCCCCCCCCOC(C)=O` it was “inactive”; in that of `CCC(=O)OCCOc1ccccc1`, “inactive”.
Same read-out and setting: in the case of `Clc1cc(Cl)c(Cl)c(Cl)c1Cl` it was “inactive”; in that of `CC(C)c1cc(C(C)C)cc(C(C)C)c1`, “inactive”; in that of `O=Cc1ccc(C(=O)O)cc1`, “inactive”.
On the same count and under the same terms, the result for `COc1ccc2cc(CCC(C)=O)ccc2c1` reads “inactive”; that for `Nc1nc(Cl)cc(Cl)n1`, “inactive”.
As for `CN(C)c1ccncc1`, the Potency result was “inactive”.
On to `COc1ccccc1N1CCN(CC(O)COc2cc(OC)c(OC)c(OC)c2)CC1` (stereo not given), for which the Potency entry was “inactive”.
The same measure, in the same setting: in the case of `CN(C)CCc1c[nH]c2ccc(CS(=O)(=O)N3CCCC3)cc12` it was “inactive”.
On the same count and under the same terms, in the case of `CNCCc1ccccn1` it was “inactive”.
Turning to `CCCCCCCCCCCCCCCCN(C)C`, the activity change, negative = inhibition is -6.11% [at 6.97 µM] (inactive).
